Experimental data as given in PubChem BioAssay (NCI).
About 83,000 compounds went through this panel and 20% of them were active in at least one assay; those are over-represented in the sample as a whole.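 The test compound was applied at a single concentration to cells in 96-well plates for 48 hours, and percent growth was recorded.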 The source made the active and inactive calls. Rule for the calls: active = growth percent below 10; inactive = the rest.

How the values were obtained:
Assay in all cases: NCI-60 one-dose screen, 48 h (100 = growth as untreated, 0 = no growth, -100 = all killed)
Settings in all cases: 10 µM unless noted
T-47D breast = system: T-47D breast
BT-549 breast = system: BT-549 breast
MDA-MB-435 melanoma = system: MDA-MB-435 melanoma
MCF7 breast = system: MCF7 breast
HCC-2998 colon = system: HCC-2998 colon
KM12 colon = system: KM12 colon
SW-620 colon = system: SW-620 colon
HCT-116 colon = system: HCT-116 colon

Measured: growth

CN[C@@H](CCCNC(N)=NC/C=C(/C)CCC=C(C)C)C(=O)N(C)[C@@H](CCCNC(N)=NCC=C(C)C)C(=O)N[C@H](C)[C@H](OS(=O)(=O)O)c1ccc(OS(=O)(=O)O)c(COS(=O)(=O)O)c1
inactive: T-47D breast 98.1% | BT-549 breast 107% | MDA-MB-435 melanoma 113% | MCF7 breast 97.7% | HCC-2998 colon 105% | KM12 colon 100%

O=C(Nc1cccc(-n2ccc3c(NC(=O)c4ccccc4)nccc32)c1)Nc1cc(C(F)(F)F)cc(C(F)(F)F)c1
inactive: T-47D breast 55% | SW-620 colon 21.2% | MCF7 breast 13.6% | HCC-2998 colon 13.2%
active: BT-549 breast 2.85% | HCT-116 colon -15.8% | KM12 colon -15.2%

CC(Cc1cccc(C(F)(F)F)c1)NCCOC(=O)c1ccccc1 (stereo not given)
inactive: T-47D breast 105% | BT-549 breast 109% | SW-620 colon 103% | MCF7 breast 106% | HCT-116 colon 100% | HCC-2998 colon 109% | KM12 colon 114%

CC(C(=O)O)N1C(N)=NNC1c1ccccc1O (stereo not given)
inactive: T-47D breast 59.7% | BT-549 breast 104% | SW-620 colon 95.7% | MCF7 breast 80.4% | HCC-2998 colon 92.7% | KM12 colon 93.9%

CC(=O)c1cc2c(c(O)c1C)C(=O)C(=O)c1c(O)cccc1-2
active: T-47D breast -28.5% | BT-549 breast -94.4% | SW-620 colon -69% | MCF7 breast -55.6% | HCT-116 colon -85.9% | HCC-2998 colon -84.2% | KM12 colon -50.5%

O=c1c2ccccc2sc2c(NCCCNCCO)nc3ccccc3c12
inactive: T-47D breast 65.9% | BT-549 breast 72.3%
active: SW-620 colon -62.4% | MCF7 breast -72.9% | HCT-116 colon -57.5% | HCC-2998 colon -49.2% | KM12 colon 6.31%

Cc1cn(C2CC(N=[N+]=[N-])C(COP(=O)(O)OP(=O)(O)OP(=O)(O)O)O2)c(=O)[nH]c1=O (stereo not given)
inactive: T-47D breast 111% | BT-549 breast 115% | SW-620 colon 109% | MCF7 breast 104% | HCT-116 colon 94.1% | HCC-2998 colon 97.6% | KM12 colon 108%

COc1ccc2c(c1)OC(N(C(C)=O)C(C)=O)=C(C#N)C2c1ccc(F)cc1 (stereo not given)
inactive: T-47D breast 42% | BT-549 breast 38.1% | SW-620 colon 20.9% | MCF7 breast 17.8% | HCT-116 colon 25.5% | HCC-2998 colon 59.2% | KM12 colon 25.6%

CC(C)C1(C(C)C)NC(=O)NC1=O
inactive: T-47D breast 109% | BT-549 breast 111% | SW-620 colon 127% | MCF7 breast 101% | HCT-116 colon 98.5% | HCC-2998 colon 102% | KM12 colon 138%

COc1ccccc1C(OC(C)=O)OC(C)=O
inactive: T-47D breast 95.3% | BT-549 breast 102% | MCF7 breast 90.9% | HCT-116 colon 95.7% | KM12 colon 105%

CC1CCc2cc(F)cc3c(=O)c(C(=O)O)cn1c23 (stereo not given)
inactive: T-47D breast 99.7% | BT-549 breast 104% | SW-620 colon 106% | MCF7 breast 112% | HCT-116 colon 105% | KM12 colon 102%

Cc1ccc[n+](CC(=O)c2cccc3ccccc23)c1
inactive: T-47D breast 91.9% | BT-549 breast 93.8% | SW-620 colon 106% | MCF7 breast 98.6% | HCT-116 colon 99.6% | HCC-2998 colon 104% | KM12 colon 103%

O=C(Nc1ccccc1Cl)c1c[nH]c(=O)c(-c2ccc(N3CCCOC4(CC4)C3)cc2)c1
inactive: T-47D breast 31.5% | BT-549 breast 56.3% | SW-620 colon 78.1% | MCF7 breast 40% | HCT-116 colon 42.4% | HCC-2998 colon 67.5% | KM12 colon 74.3%

COc1ccc(-c2cc3ccc(N(C)C)cc3nc2N)c(F)c1
inactive: T-47D breast 24.3% | BT-549 breast 18.8% | SW-620 colon 42.5% | MCF7 breast 14.7% | HCT-116 colon 19.3% | HCC-2998 colon 51.8% | KM12 colon 35%

CCCCN(CCCC)c1ccc(C(=N)c2ccc(N(C)C)cc2)cc1
active: T-47D breast -23.3% | BT-549 breast -72.4% | SW-620 colon -85.2% | MCF7 breast -52.9% | KM12 colon -50.5%

O=C(NCCNc1nccc(-c2c(-c3cccc(O)c3)nc3sccn23)n1)Nc1cc(C(F)(F)F)cc(C(F)(F)F)c1
inactive: T-47D breast 72% | BT-549 breast 87.6% | SW-620 colon 73.5% | MCF7 breast 67.5% | HCT-116 colon 66.3% | HCC-2998 colon 65.5% | KM12 colon 43.1%

CCCCn1c(-c2cccc(OC)c2)nc2cc(OC)c(OC)cc2c1=O
inactive: T-47D breast 91.6% | BT-549 breast 283% | MCF7 breast 97.9% | HCT-116 colon 89.3% | HCC-2998 colon 103% | KM12 colon 108%

C=CC(=O)NC(=O)Nc1ccccc1Cl
inactive: T-47D breast 65.8% | BT-549 breast 75.3% | SW-620 colon 53.6% | MCF7 breast 27.1% | HCT-116 colon 55.5% | HCC-2998 colon 110% | KM12 colon 96.4%

[2H]c1nc(Nc2ncc(F)c(-c3cc(F)c4nc(C)n(C(C)C)c4c3)n2)c([2H])c([2H])c1CN1CCN(CC)CC1
inactive: T-47D breast 71.8% | BT-549 breast 55.4% | SW-620 colon 33.8% | MCF7 breast 25.9% | HCT-116 colon 20.6% | HCC-2998 colon 64.1% | KM12 colon 31.9%

O=C1C(Cl)=C(Nc2cccc3cc4ccccc4nc23)C(=O)c2ccccc21
inactive: T-47D breast 37.9% | BT-549 breast 91.7% | SW-620 colon 31.1% | MCF7 breast 20.1% | HCT-116 colon 17% | HCC-2998 colon 50.7% | KM12 colon 52.3%

C=C1C(=O)O[C@H]2[C@H]1CC/C(COC(=O)c1ccc3ccccc3c1)=C\CC[C@@]1(C)O[C@@H]21
inactive: HCC-2998 colon 42% | KM12 colon 32.8%
active: T-47D breast -55.2% | BT-549 breast -55.2% | SW-620 colon -37.9% | MCF7 breast -36.1% | HCT-116 colon -90.6%

CCCOC(=O)c1ccc([N+](=O)[O-])o1
inactive: T-47D breast 114% | BT-549 breast 127% | SW-620 colon 97.2% | MCF7 breast 94.2% | HCT-116 colon 105% | HCC-2998 colon 121% | KM12 colon 101%

COc1ccc(-c2cc(-c3nnc(SC/C(=N\O)c4ccccc4)n3-c3ccccc3)c3ccccc3n2)cc1
inactive: T-47D breast 106% | BT-549 breast 108% | MDA-MB-435 melanoma 108% | HCC-2998 colon 103% | KM12 colon 98.9%

c1ccc([Se]CCCN2CCN(CCC[Se]c3ccccc3)CC2)cc1
inactive: T-47D breast 111% | BT-549 breast 125% | MCF7 breast 110% | HCT-116 colon 74.5% | HCC-2998 colon 115% | KM12 colon 109%

CN1CCN(Cn2nc(-c3cc(F)c(Cl)cc3Cl)n(/N=C/c3ccc(N(C)C)cc3)c2=S)CC1
inactive: T-47D breast 93.7% | BT-549 breast 67.1% | SW-620 colon 70.5% | MCF7 breast 112% | HCT-116 colon 82.1% | HCC-2998 colon 98% | KM12 colon 88.8%

Nc1ncnc2c1c(C(F)(F)F)cn2[C@@H]1O[C@H](CO)[C@@H](O)[C@H]1O
active: T-47D breast -0.423% | BT-549 breast -10.2% | SW-620 colon 5.25% | MCF7 breast 7.41% | HCT-116 colon 8.38% | HCC-2998 colon 7.21% | KM12 colon 4.05%

CCCc1nn2c(CCC(=O)c3nc4ccc([N+](=O)[O-])cc4[nH]3)nnc2s1
inactive: T-47D breast 102% | BT-549 breast 111% | SW-620 colon 97.6% | HCC-2998 colon 100% | KM12 colon 104%

N#CC(C#N)=C(C#N)c1c[nH]c2ccccc12
inactive: T-47D breast 60.8% | MDA-MB-435 melanoma 95.6% | SW-620 colon 62.4% | MCF7 breast 74.7% | HCT-116 colon 85.4% | HCC-2998 colon 106% | KM12 colon 102%

CC(C)CCC[C@@H](C)[C@H]1CC[C@H]2[C@@H]3CC=C4N(c5ccccc5)C(=O)CC[C@]4(C)[C@H]3CC[C@]12C
inactive: T-47D breast 95% | MDA-MB-435 melanoma 100% | MCF7 breast 89.5% | HCT-116 colon 99.2% | HCC-2998 colon 102% | KM12 colon 105%

COc1ccc(OCC(O)CN2CCN(c3ccc(Cl)cc3)CC2)cc1 (stereo not given)
active: HCC-2998 colon -94.4%
inactive: T-47D breast 78% | MDA-MB-435 melanoma 106% | SW-620 colon 101% | MCF7 breast 89.2% | HCT-116 colon 91.5% | KM12 colon 98.9%

O=C1OC(=O)C2C3CC(c4ccccc43)C12 (stereo not given)
inactive: T-47D breast 103% | SW-620 colon 101% | MCF7 breast 97.7% | HCT-116 colon 89.2% | KM12 colon 105%

CCCCCCCCCCCC(=O)OCCNC(=O)C[n+]1ccccc1
inactive: T-47D breast 95.3% | SW-620 colon 116% | MCF7 breast 97.9% | HCT-116 colon 103% | HCC-2998 colon 111% | KM12 colon 110%

Cc1cc2nc(-c3c(N)ncc(C#N)c3-c3ccc(Cl)cc3)[nH]c2cc1C
inactive: T-47D breast 68.8% | MDA-MB-435 melanoma 58% | SW-620 colon 76.6% | MCF7 breast 58.5% | HCT-116 colon 34.8% | HCC-2998 colon 65.4% | KM12 colon 52.9%

COc1cccc(/C=N/C(=S)NC2(C)C3CCC(C3)C2(C)C)c1O (stereo not given)
inactive: T-47D breast 56.5% | MDA-MB-435 melanoma 89.8% | SW-620 colon 78.9% | MCF7 breast 47.8% | HCT-116 colon 53.4% | KM12 colon 87.8%
